Several values for one entry are separate records, joined by “and”; a condition that tells them apart may be missing. Equal values may be shown once. Inconclusive results are not listed. Entries that show only a call come without a potency. A structure can be active in one record and inactive in another. Activity calls are given as the source filed them. Unless noted, calls come from the whole dose curve; as a rule, active = well fitted curve in the direction sought with a large enough effect in the repeat runs; inconclusive = weak or mixed curves; inactive = no such curve, though single readings can be large; an effect the other way counts as inactive or inconclusive.
Tests used:
[1] = qHTS assay to identify small molecule antagonists of the estrogen related receptor (ERR) signaling pathway from Tox21 library - cell viability counter screen (AID 1224834); note: nearly all actives have a fitted effect of over 30% in size; note: potency is the fitted concentration of half-maximal effect
Summary of the method: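 Cytotoxicity of test substances is gauged in the same ERR cells used for the antagonist screen, after 17.5 h of compound treatment at 37 C, by CellTiter-Fluor fluorescence measured after 30 min.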

[2] = target: Luciferin 4-monooxygenase (Photinus pyralis) (UniProt P08659); assay: qHTS assay to identify small molecule inhibitors of firefly luciferase (AID 1224835); note: nearly all actives have a fitted effect of over 25% in size; note: potency is the fitted concentration of half-maximal effect
Summary of the method: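 Quantitative HTS format; KM concentrations of both substrates. Purified P. pyralis FLuc activity quantified from luminescence images.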

[3] = qHTS assay to identify small molecule agonists of the constitutive androstane receptor (CAR) signaling pathway - cell viability counter screen (AID 1224836); note: series mostly up to about 92 µM; nearly all actives have a fitted effect of over 45% in size
Summary of the method: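 Fluorescence from CellTiter-Fluor indicates live cells after 23 h exposure. The human hepatoma line expresses hCAR and a CYP2B6-2.2kb reporter. Incubation medium contains 0.75 uM PK11195 (final).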

[4] = qHTS assay to identify small molecule antagonists of the constitutive androstane receptor (CAR) signaling pathway - cell viability counter screen (AID 1224837); note: series mostly up to about 92 µM; nearly all actives have a fitted effect of over 45% in size
Summary of the method: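 Multiplexed cytotoxicity read-out for the CAR antagonist screen: double-stable HepG2-CYP2B6-hCAR cells co-treated with 50 nM CITCO (final) and compound over 15 concentrations, incubated 23 hr, then assessed by CellTiter-Fluor fluorescence.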

[5] = qHTS assay to identify small molecule antagonists of the estrogen related receptor signaling pathway with the pleiotropic PPARgamma coactivator (PGC) from Tox21 10K library - cell viability counter screen (AID 1224840; active = well fitted cell-killing curve with a large enough effect in the repeat runs, not every such curve was filed as active; note: nearly all actives have a fitted effect of over 40% in size)
Summary of the method: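 Step one, plate 2,000 PGC/ERR cells per well; step two, incubate 6 h at 37 C/5% CO2; step three, pin-transfer compounds; step four, incubate 17.5 h; step five, add CellTiter-Fluor and read fluorescence after 30 min.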

[6] = qHTS assay to identify small molecule agonists of the hypoxia (HIF-1) signaling pathway - cell viability counter screen (AID 1224844; calls by dose curve; note: nearly all actives have a fitted effect of over 50% in size)
Summary of the method: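 Tox21 10K compounds were added to HRE-bla ME-180 cells (0.5% dialyzed FBS) and incubated 17 hrs at 37C; ATP-based CellTiter-Glo luminescence then reported cell viability in the same wells.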

[7] = qHTS assay to identify small molecule agonists of H2AX (AID 1224845; active = well fitted activation curve with a large enough effect in the signal ratio in the repeat runs, not every such curve was filed as active; the % refers to the signal ratio)
Summary of the method: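 Wild-type CHO-K1 cells plated overnight, then exposed 3 hr at 37C to compounds at 15 concentrations (0.76% DMSO). Lysed, then HTRF anti-pH2AX(S139)-cryptate/anti-H2AX-d2 detection after 24 hr at room temperature; emissions 665 and 620 nm.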

[8] = qHTS RealTime-Glo MT Cell Viability Assay in HepG2 cells - 24 hour (AID 1224867); note: nearly all actives have a fitted effect of over 50% in size
Summary of the method: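 HepG2 suspension premixed with RealTime-Glo reagents is plated at 600 cells per well and left 5 h at 37 C/5% CO2. Compounds in DMSO then go in, and bioluminescence reflecting viable cell number is recorded over 40 h.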

[9] = qHTS RealTime-Glo MT Cell Viability Assay in HEK293 cells - 32 hour (AID 1224868); note: nearly all actives have a fitted effect of over 50% in size; note: potency is the fitted concentration of half-maximal effect
Summary of the method: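 Reads taken at 0, 8, 16, 24, 32 and 40 h from the same wells. HEK293 cells (600/well) carried RealTime-Glo reagents from seeding, with compound added after a 5 h settle at 37 C.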

[10] = A CellTox Green Cytotoxicity Assay to monitor cytotoxicity in HEK293 cells - 0 hour (AID 1224869); note: nearly all actives have a fitted effect of over 50% in size
Summary of the method: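 Cytotoxicity was tracked continuously in HEK293 cells by a DNA-binding dye excluded from viable cells. Compounds were transferred in DMSO 5 h after seeding; fluorescence was recorded at intervals up to 40 h.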

[11] = target: Nuclear receptor subfamily 1 group I member 3 (Homo sapiens) (UniProt Q14994); assay: qHTS assay to identify small molecule antagonists of the constitutive androstane receptor (CAR) signaling pathway (AID 1224838); note: nearly all actives have a fitted effect of over 40% in size
Summary of the method: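 Compounds were titrated across 15 concentrations onto HepG2 cells double-stably expressing hCAR and a CYP2B6-2.2kb reporter, together with 50 nM CITCO (final). After 24 h at 37 C, luciferase activity was measured by luminescence.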

[12] = target: Nuclear receptor subfamily 1 group I member 3 (Homo sapiens) (UniProt Q14994); assay: qHTS assay to identify small molecule agonists of the constitutive androstane receptor (CAR) signaling pathway (AID 1224839); note: nearly all actives have a fitted effect of over 15% in size; note: potency is the fitted concentration of half-maximal effect;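 for activation: HepG2 cells stably carrying human CAR and a CYP2B6 luciferase reporter; series mostly up to about 92 µM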
Summary of the method: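 Stable hCAR/CYP2B6-2.2kb HepG2 line in DMEM with 10% FBS; compounds (15 concentrations) and 0.75 uM PK11195 final, 24 h at 37 C/5% CO2, then ONE-Glo luminescence after 30 min.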

[13] = target: Thyrotropin receptor (Homo sapiens) (UniProt P16473); assay: qHTS assay to identify small molecule agonists of the thyroid stimulating hormone receptor (TSHR) signaling pathway (AID 1224843; calls by dose curve; note: nearly all actives have a fitted effect of over 45% in size; note: potency is the fitted concentration of half-maximal effect)
Summary of the method: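 TSHR-expressing HEK293 cells (800 per well) were exposed to compounds for 30 min at room temperature. cAMP was then detected by HTRF competition with cAMP-d2 and anti-cAMP cryptate, read after 1 h at room temperature. Fifteen concentrations, triplicate.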

[14] = qHTS assay to identify small molecule agonists of the hypoxia (HIF-1) signaling pathway (AID 1224846; active = well fitted activation curve with a large enough effect in the signal ratio in the repeat runs, not every such curve was filed as active; the % refers to the signal ratio)
Summary of the method: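 Steps: seed ME-180 HRE-bla cells (2,000/well, 0.5% dialyzed FBS); incubate 5 hrs at 37C; pin-transfer compounds or DMSO; incubate 17 hrs; add LiveBLAzer B/G substrate CCF4-AM; measure reporter activation by FRET.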

[15] = qHTS assay to identify small molecule agonists of H2AX - cell viability counter screen (AID 1224847; calls by dose curve; note: nearly all actives have a fitted effect of over 30% in size; note: potency is the fitted concentration of half-maximal effect)
Summary of the method: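 Viability of CHO-K1 (wild type) cells after 3 hr compound exposure was measured by CellTiter-Glo luminescence.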

[16] = qHTS assay to identify small molecule antagonists of the estrogen related receptor signaling pathway with the pleiotropic PPARgamma coactivator (PGC) from Tox21 10K library (AID 1224841; call rule not given here; note: potency is the fitted concentration of half-maximal effect)
Summary of the method: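 Antagonism in this quantitative HTS is taken from loss of luciferase signal in PGC/ERR cells. Cells (2,000/well) are treated with compounds in DMSO after a 6 h settling period and read by One-Glo luminescence after 18 h.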

[17] = qHTS assay to identify small molecule agonists of the estrogen related receptor signaling pathway with the pleiotropic PPARgamma coactivator (PGC) from Tox21 10K library (AID 1224842); note: nearly all actives have a fitted effect of over 15% in size
Summary of the method: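 PGC/ERR reporter cells (NTP line) were seeded 2,000 per well, rested 6 h at 37 C/5% CO2, then pin-dosed with compounds in DMSO for 18 h at 37 C; luciferase read by One-Glo luminescence after 30 min at room temperature.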

Chain of Nuclear receptor subfamily 1 group I member 3 (Homo sapiens) (Q14994 whole entry, looked up): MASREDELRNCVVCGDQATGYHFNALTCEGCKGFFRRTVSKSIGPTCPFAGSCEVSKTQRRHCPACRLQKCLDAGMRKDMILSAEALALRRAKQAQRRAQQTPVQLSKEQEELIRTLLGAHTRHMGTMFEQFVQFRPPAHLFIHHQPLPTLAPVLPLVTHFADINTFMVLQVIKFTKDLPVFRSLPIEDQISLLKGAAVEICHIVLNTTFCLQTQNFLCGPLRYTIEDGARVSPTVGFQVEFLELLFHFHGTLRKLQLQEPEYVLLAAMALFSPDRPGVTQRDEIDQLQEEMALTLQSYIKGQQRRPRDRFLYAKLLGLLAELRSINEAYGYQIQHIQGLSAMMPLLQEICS
Chain of Luciferin 4-monooxygenase (Photinus pyralis) (P08659 whole entry, looked up): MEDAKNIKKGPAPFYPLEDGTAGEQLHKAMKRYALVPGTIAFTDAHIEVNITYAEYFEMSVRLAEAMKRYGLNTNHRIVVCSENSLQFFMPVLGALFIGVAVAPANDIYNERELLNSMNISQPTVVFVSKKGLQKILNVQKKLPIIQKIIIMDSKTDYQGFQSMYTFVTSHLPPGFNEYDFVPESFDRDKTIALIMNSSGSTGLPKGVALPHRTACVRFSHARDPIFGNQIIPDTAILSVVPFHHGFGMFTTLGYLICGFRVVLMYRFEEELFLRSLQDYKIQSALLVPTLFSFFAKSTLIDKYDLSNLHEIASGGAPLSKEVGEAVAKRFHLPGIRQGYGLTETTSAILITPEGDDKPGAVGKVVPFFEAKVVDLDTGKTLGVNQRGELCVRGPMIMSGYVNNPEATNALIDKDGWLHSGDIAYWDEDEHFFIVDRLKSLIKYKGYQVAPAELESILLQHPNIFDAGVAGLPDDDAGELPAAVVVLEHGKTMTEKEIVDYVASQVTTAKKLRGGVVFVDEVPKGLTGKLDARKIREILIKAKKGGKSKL
Chain of Thyrotropin receptor (Homo sapiens) (P16473 whole entry, looked up): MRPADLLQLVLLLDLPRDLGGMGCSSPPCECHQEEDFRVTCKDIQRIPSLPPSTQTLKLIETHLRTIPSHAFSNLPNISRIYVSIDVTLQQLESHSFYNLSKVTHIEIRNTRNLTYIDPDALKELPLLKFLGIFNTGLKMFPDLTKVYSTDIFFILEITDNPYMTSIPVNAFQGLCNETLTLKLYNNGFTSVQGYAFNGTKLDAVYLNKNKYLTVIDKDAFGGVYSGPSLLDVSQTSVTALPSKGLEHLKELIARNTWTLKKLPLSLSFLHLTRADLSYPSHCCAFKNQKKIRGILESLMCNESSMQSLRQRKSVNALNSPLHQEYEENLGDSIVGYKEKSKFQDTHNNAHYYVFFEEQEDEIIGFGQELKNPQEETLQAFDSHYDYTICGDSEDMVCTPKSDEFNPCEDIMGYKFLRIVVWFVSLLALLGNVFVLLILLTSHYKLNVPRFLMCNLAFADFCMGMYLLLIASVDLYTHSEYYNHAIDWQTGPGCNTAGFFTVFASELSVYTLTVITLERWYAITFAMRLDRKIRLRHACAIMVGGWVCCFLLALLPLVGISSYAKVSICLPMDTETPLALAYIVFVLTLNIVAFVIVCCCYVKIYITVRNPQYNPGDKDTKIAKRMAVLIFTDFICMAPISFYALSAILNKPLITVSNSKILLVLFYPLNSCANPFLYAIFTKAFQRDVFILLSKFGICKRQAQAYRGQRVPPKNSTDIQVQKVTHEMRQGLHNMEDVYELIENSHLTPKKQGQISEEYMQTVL

Compound	Potency [1]	Potency [2]	Potency [3]	Potency [4]	Potency [5]	Potency [6]	Potency [7]	Potency [8]	Potency [9]	Potency [10]	Potency [11]	Potency [12]	Potency [13]	outcome [14]	Potency [15]	Potency [16]	Potency [17]
O=C(O)CC[N+](=O)[O-]	inactive	inactive	inactive	inactive	inactive	inactive	inactive	inactive	inactive	inactive							
COP(=S)(OC)Oc1ccc([N+](=O)[O-])cc1			inactive	inactive		inactive	inactive		inactive	inactive	inactive	inactive	inactive	inactive			
C[C@]12CCC(=O)C[C@@H]1CC[C@@H]1[C@@H]2CC[C@]2(C)[C@@H](O)CC[C@@H]12	48 µM (active) and inactive		inactive	inactive	inactive	inactive		inactive	21.6 µM (active)	inactive					79.1 µM (active)		
COc1ccc(C(CN(C)C)C2(O)CCCCC2)cc1 (stereo unspecified)	inactive	inactive	inactive	inactive	inactive	inactive	inactive		inactive	inactive			inactive	inactive	inactive		
O=C(O)C(F)(F)C(F)(F)C(F)(F)C(F)(F)C(F)(F)C(F)(F)C(F)(F)F	inactive	inactive	inactive	inactive	inactive		inactive	inactive	inactive				inactive	inactive			
CCCCN(CCCC)N=O	inactive	inactive	inactive	inactive	inactive	inactive	inactive	inactive	inactive	inactive			inactive	inactive			
c1ccc(-c2cccc(-c3ccccc3)c2)cc1	inactive	9.03 µM (active) and 7.96 µM (active)	inactive	inactive	inactive	inactive	inactive		inactive				inactive	inactive	inactive		
S=C1NCCN1	inactive		inactive	inactive	inactive	inactive	inactive	inactive	inactive				1.69 µM (active) and inactive	inactive			
ClC1C(Cl)C(Cl)C(Cl)C(Cl)C1Cl (stereo unspecified)	inactive	inactive	inactive	inactive	inactive	inactive	inactive	inactive	inactive and 54.9 µM (active)	inactive				inactive		inactive and 68.6 µM (active)	inactive
Oc1cc(Cl)ccc1Cl	inactive	inactive	inactive	inactive	inactive	inactive	inactive	inactive	inactive	inactive			inactive	inactive			
c1cc(OCC2CO2)ccc1Cc1ccc(OCC2CO2)cc1 (stereo unspecified)		inactive	inactive	inactive	inactive		inactive	inactive	inactive	inactive	inactive	inactive	inactive				
CC(C)NC(C)C	inactive	inactive	inactive	inactive	inactive	inactive	inactive		inactive				inactive	inactive	inactive		
CN(C)c1ccc(C(=O)c2ccc(N(C)C)cc2)cc1	inactive and 9.69 µM (active)	35.2 µM (active) and 10 µM (active)		inactive	inactive	inactive	inactive		2.75 µM (active)		inactive	1.93 µM (active)		inactive			
